This experiment is described as follows: sensitizers of A549 cells to miR-34 induction, primary screen, imaging, A549 dox-inducible miR-34, nuclei and caspase counts (AID 1347080). Further: test concentration not given here. To be noted: A549 miR-34 inducible, Hoechst nuclei count, 48 h.
The mark [1] stands for this setting: measured here: relative caspase fold change +Dox/-Dox.
Setting [2] is: measured here: total cells with miR-34 induction, stronger effect = lower value.
The mark [3] stands for this setting: measured here: total cells without miR-34 induction.
[4] abbreviates: stronger effect = lower value, cell number ratio, induced over uninduced.

Calls of active or inactive are those of the source.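 How the source made its calls: active means compounds whose cell count with miR-34 switched on is under 0.7 times the count with it off; inactive means the rest.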

Turning to `CC[C@@]1(O)C(=O)OCc2c1cc1n(c2=O)-c2cc3ccccc3nc2C1`, the fold change reads like this: (stronger effect = lower value) 1.01 (inactive); under setting [1], 0.79. Also, the cell count amounted to 1320 under setting [2] and 1300 under setting [3].
With `CCCC[C@@H](C)C(OC(=O)C[C@@H](CC(=O)O)C(=O)O)C(C[C@@H](C)C[C@H](O)CCCC[C@@H](O)C[C@H](O)[C@H](C)N)OC(=O)C[C@@H](CC(=O)O)C(=O)O` (stereo partly drawn), the fold change was 0.933 (inactive) under setting [4] and 0.809 under setting [1]. Also, the cell count is 5390 under setting [2] and 5780 under setting [3].
Take `CCCCC/C=C\C/C=C\C/C=C\C/C=C\CCCC(=O)O[C@H](COC(=O)CCCCCCCCCCCCCCCCC)COP(=O)([O-])OCC[N+](C)(C)C`: the fold change runs as follows: under setting [4], 0.924 (inactive); under setting [1], 0.766. For the same compound, the cell count runs as follows: under setting [2], 5220; under setting [3], 5650.
In the same order, the values of `CCCCCCCCCCCCCCCC(=O)OC[C@H](COP(=O)([O-])OCC[N+](C)(C)C)OC(=O)CCCC=O` are 0.934 (inactive), 2.44, 5310 and 5690.
In the case of `CCN1C[C@@]2(COC)C3[C@@H](OC)[C@H]4[C@H]1C3([C@@H]1C[C@@]3(O)[C@H](OC(=O)c5ccccc5)[C@@H]1[C@]4(OC(C)=O)[C@@H](O)[C@@H]3OC)[C@H](OC)C[C@H]2O`, the fold change by setting is: under setting [4], 0.989 (inactive); under setting [1], 1.45. The cell count under setting [2] was found to be 5730 and the cell count under setting [3] was 5800.
In the same order, the values of `CN=C(NS(=O)(=O)c1ccc(Cl)cc1)N1C[C@@H](c2ccccc2)C(c2ccc(Cl)cc2)=N1` are 0.663 (active), 0.468, 3940 and 5940.
The like results for `CCCCC/C=C\C/C=C\C/C=C\C/C=C\CCCC(=O)N[C@@H](CO)C(=O)O` were, in that order, 1.06 (inactive), 1.04, 5850 and 5540.

(Values after PubChem BioAssay.)
